Where “and” joins values, the source holds several entries; their conditions need not be identical. Equal entries are not always repeated. About 18,000 (4.4%) of roughly 410,000 compounds were called active. Not shown: some 7% with an inconclusive outcome. No stated cut-off is given here; in the data, active means activity change below about -60%; inconclusive means no clear call, values can overlap the other calls; inactive means above about -39%. The sample as a whole holds a higher share of actives than the screen did. Where a structure was tested more than once in an assay, its records may differ in their call.
Experiment: qHTS Assay for inhibitors of the human cytomegalovirus (HCMV)
Conditions: HFF cells, HCMV-luciferase reporter, 72 h; at 57.5 µM; stronger effect = lower value
How it was run: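 HFF cells seeded 16 h at 37C, treated with compounds, infected with luciferase-reporter HCMV at MOI 1 PFU/cell; luciferase read at 72 h post infection, normalized to buffer-only and Salinomycin controls.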
For Cc1nc2ccccc2nc(=O)c1NNc1ccc([N+](=O)[O-])cc1, the activity change, negative = inhibition was 4.07% (inactive). With CCOc1ccc(CCNC(=O)c2csc3c2CCCCC3)cc1 the activity change, negative = inhibition was -5.3% (inactive). For CCOC(=O)C1=C(C)NC(SC)=NC1c1ccccc1 (stereo not drawn), the activity change, negative = inhibition was -75.9% (active). For CCNC(=O)CC1C(=O)N(c2ccc(F)cc2)C(=O)N1Cc1ccc(C)cc1 (stereo not drawn), the activity change, negative = inhibition was -4.44% (inactive). For CC1(C)CC(=O)c2cc(OCC(=O)NCC3CCCO3)ccc2O1 (stereo not drawn), the activity change, negative = inhibition was 55.1% (inactive). For CC1CCCCN1CCCNC(=O)Cn1ncc2c([nH]c3ccccc32)c1=O (stereo not drawn), the activity change, negative = inhibition was 25.9% (inactive) and 24.1% (inactive). With CCOc1ccc(CNC(=O)c2cccc(Nc3nc4ccccc4n4nnnc34)c2)cc1OC the activity change, negative = inhibition was -17.1% (inactive). In the case of CN1CCN(Cc2nc3c(c(=O)n(C)c(=O)n3C)n2Cc2cccc3ccccc23)CC1, the activity change, negative = inhibition was -10.2% (inactive). In the case of Cc1cc(C)cc(NC(=O)CCN2C(=O)c3ccccc3C2=O)c1, the activity change, negative = inhibition was -12.5% (inactive). With CNc1nc(SC)nc(N(C#N)CC(=O)OC)n1 the activity change, negative = inhibition was 81.6% (inactive). In the case of CCOc1ccccc1NC(=O)C1=C(C)Nc2ncnn2C1c1ccc(NC(C)=O)cc1 (stereo not drawn), the activity change, negative = inhibition was 4.88% (inactive). In the case of Cc1nc2ccccc2c(-c2ccccc2)c1C(=O)c1ccccc1, the activity change, negative = inhibition was -104% (active). In the case of Cc1cccc(Cn2c(=O)n(CCC(=O)NCCc3ccc(Cl)cc3)c(=O)c3sccc32)c1, the activity change, negative = inhibition was -10.1% (inactive). In the case of O=C(NCCS(=O)(=O)NCc1ccc(F)cc1)c1ccccc1, the activity change, negative = inhibition was -9.67% (inactive). For O=C(NCc1ccccc1)C(=O)NCC(c1ccco1)S(=O)(=O)c1ccc(Cl)cc1 (stereo not drawn), the activity change, negative = inhibition was -24.1% (inactive). In the case of Cc1nn(CC(=O)O)c(=O)c2cc3cc(F)ccc3n12, the activity change, negative = inhibition was 31% (inactive). For Cc1cc(NC(=O)COn2nnc3ccccc32)no1, the activity change, negative = inhibition was 29.8% (inactive). For Cc1ccc(C)c(S(=O)(=O)N2CCN(c3ncnc4sccc34)CC2)c1, the activity change, negative = inhibition was -96.6% (active). For CC1CCN(C(=O)c2cccc(S(=O)(=O)N3CCCc4ccccc43)c2)CC1, the activity change, negative = inhibition was -31.3% (inactive). With O=C(Cc1ccc(Cl)cc1)Nc1ccc2nn(-c3ccc(Cl)cc3)nc2c1 the activity change, negative = inhibition was 21.1% (inactive). For Cc1ccc(C(=O)N/C(=C\c2cn(S(=O)(=O)N(C)C)c3ccccc23)C(=O)N2CCCC2)cc1, the activity change, negative = inhibition was -95.9% (active). In the case of CCc1cccc(C)c1Nc1c(-c2ccc(N(C)C)cc2)nc2ncccn12, the activity change, negative = inhibition was -14.5% (inactive). With Cc1ccc(-c2nn(CCC(=O)Nc3ccc(Cl)c(Cl)c3)c(=O)c3ccccc23)cc1 the activity change, negative = inhibition was -16.5% (inactive). For C[C@@H]1NS(=O)(=O)c2cc(Cl)ccc2O[C@@H]1c1ccccc1, the activity change, negative = inhibition was -16.5% (inactive). For CCOC(=O)c1cc(C(=O)Nc2ccc(S(=O)(=O)Nc3ccc(OC)cc3)cc2)nn1C, the activity change, negative = inhibition was 2.74% (inactive). For CCOC(=O)c1c(NC(=O)c2cc(CC)on2)sc(C(C)=O)c1C, the activity change, negative = inhibition was 0.462% (inactive). In the case of Cc1nn(Cc2ccccc2)c(C)c1NS(=O)(=O)c1ccccc1, the activity change, negative = inhibition was 18.1% (inactive). With COc1ccc(OC)c(NC(=O)C2CCN(S(=O)(=O)c3ccc(C)cc3)CC2)c1 the activity change, negative = inhibition was -12.3% (inactive). In the case of CCOc1cc(C(=O)Nc2nnc3n2CCS3)cc(OCC)c1OCC, the activity change, negative = inhibition was -4.78% (inactive). With COc1ccc(C(=O)Oc2cc(/C=N/NS(=O)(=O)c3ccc(C)cc3)ccc2OC)cc1 the activity change, negative = inhibition was -102% (active). In the case of CCS(=O)(=O)N1CCc2cc(C(=O)NCc3ccc(OC)cc3)ccc21, the activity change, negative = inhibition was 21.8% (inactive). With N#Cc1nc(/C=C/c2ccc(F)cc2)oc1NC1CCCCC1 the activity change, negative = inhibition was -16.7% (inactive). For COC(=O)C1=C(c2ccccc2)c2ccccc2S(=O)(=O)N1CC(=O)Nc1ccccc1C(F)(F)F, the activity change, negative = inhibition was -5.56% (inactive). In the case of Cc1nc2sc(C)c(C)n2c(=O)c1S(=O)(=O)NCCc1ccc(Cl)cc1, the activity change, negative = inhibition was 6.07% (inactive). In the case of COc1ccccc1CNS(=O)(=O)c1cc(Br)cc2c1N(C(C)=O)C(C)C2 (stereo not drawn), the activity change, negative = inhibition was -27.7% (inactive). For COC(=O)c1cc(NC(=O)CCc2c(C)nc3c4c(C)cc(C)nc4nn3c2C)cc(C(=O)OC)c1, the activity change, negative = inhibition was 8.7% (inactive). With O=C(NCCCCc1ccccc1)C1CC(c2ccc([N+](=O)[O-])cc2)=NO1 (stereo not drawn) the activity change, negative = inhibition was 1.01% (inactive). For Cc1ccccc1-c1nc2scc(CCNC(=O)C(=O)Nc3ccc(F)cc3F)n2n1, the activity change, negative = inhibition was 2.08% (inactive). With Cc1ccc(NC(=S)N(CCCN2CCCC2)Cc2cccn2Cc2ccc(Cl)cc2)cc1 the activity change, negative = inhibition was -72% (active). In the case of C/C(=N\NC(=O)CNc1cccc2ccccc12)c1ccc(Br)s1, the activity change, negative = inhibition was 21.2% (inactive). In the case of CSc1ccccc1NC(=O)CN(C)CC(=O)Nc1ccc(Cl)cc1[N+](=O)[O-], the activity change, negative = inhibition was -26.6% (inactive). For COc1ccc(CNC(=O)C(C)n2nc(C)c3c(C)n(-c4ccccc4)nc3c2=O)c(OC)c1 (stereo not drawn), the activity change, negative = inhibition was -15.4% (inactive) and -69.2% (active). With O=c1c(=O)n(Cc2c(F)cccc2Cl)ccn1Cc1ccccc1 the activity change, negative = inhibition was -4.43% (inactive). With Cc1ccc(-n2c(/C=C/c3cccc(C(F)(F)F)c3)nc3ccccc3c2=O)cc1 the activity change, negative = inhibition was -5.7% (inactive). In the case of CCc1cccc(NC(=O)CN(c2ccc(C)c(C)c2)S(=O)(=O)c2ccsc2C(=O)OC)c1, the activity change, negative = inhibition was 7.64% (inactive). With CCOC(=O)c1c(NC(=O)c2ccc(S(=O)(=O)N3CCCC(C)C3)cc2)sc2c1CCN(C(C)C)C2 (stereo not drawn) the activity change, negative = inhibition was -62.5% (active). With Cc1ccc(NC(=O)CN2C(=O)CC(C)Sc3ccccc32)c(C)c1 (stereo not drawn) the activity change, negative = inhibition was -2.3% (inactive). With COc1ccc(Cl)cc1-n1c(CCC(=O)O)ccc1-c1ccc(C)cc1 the activity change, negative = inhibition was 10.6% (inactive). With CCn1c(/C=C/c2ccc([N+](=O)[O-])o2)nc2ccccc2c1=O the activity change, negative = inhibition was -99.1% (active). For COc1ccc(C(=O)COC(=O)C(O)c2ccccc2)c(OC)c1 (stereo not drawn), the activity change, negative = inhibition was -26% (inactive). In the case of CCC(=O)NC(Nc1cc(C)ccn1)(C(F)(F)F)C(F)(F)F, the activity change, negative = inhibition was 27.3% (inactive). In the case of CC1CCN(C2=NC(=O)/C(=C/c3cn[nH]c3-c3ccccc3)S2)CC1, the activity change, negative = inhibition was -1.68% (inactive). With O=C(Nc1cccc2c1N(C(=O)c1ccco1)CCC2)c1ccco1 the activity change, negative = inhibition was -39.1% (inactive). With CCCCC(CC)CNC(=O)C1CCN(S(=O)(=O)c2cccc3nsnc23)CC1 (stereo not drawn) the activity change, negative = inhibition was -8.64% (inactive). With CCCCOC(=O)/C(C#N)=C/c1ccc(-c2cccc(C(F)(F)F)c2)o1 the activity change, negative = inhibition was -3.64% (inactive). In the case of O=C(Nc1ccc(F)cc1)Nc1nnc([C@H]2C[C@H](O)[C@@H](CO)O2)s1, the activity change, negative = inhibition was 30.2% (inactive). For C=CCN1C(=O)N(Cc2ccccc2)c2ccccc2S1(=O)=O, the activity change, negative = inhibition was 8.55% (inactive). In the case of Cn1nccc1C(=O)NC1CCCc2c1cnn2-c1ccccc1F (stereo not drawn), the activity change, negative = inhibition was -80% (active). In the case of CCOc1ccccc1NC(=S)N1CCN(c2cccc(C)c2C)CC1, the activity change, negative = inhibition was -37.3% (inactive). With CC(C)CNc1cccc2c1S(=O)(=O)N[C@H](C)CO2 the activity change, negative = inhibition was -8.73% (inactive). In the case of CCC(Sc1nc2n[nH]c(C)c2c(=N)n1-c1ccccc1Cl)C(=O)N(CC)CC (stereo not drawn), the activity change, negative = inhibition was 10.8% (inactive). With COc1ccc2nc3n(c(=O)c2c1)-c1ccc(Cl)cc1C(=O)NC3Cc1ccccc1 (stereo not drawn) the activity change, negative = inhibition was -25.7% (inactive). With O=c1c(-c2ccc3c(c2)OCCO3)c(C(F)(F)F)oc2cc(O)cc(O)c12 the activity change, negative = inhibition was -90.6% (active). With COc1ccc(OCC(=O)Nc2ccc(NC(=O)c3ccco3)c(C)c2)cc1 the activity change, negative = inhibition was -98.9% (active). For Cc1ccc(-c2nnc(SCc3ccccc3C)o2)cc1, the activity change, negative = inhibition was 82.8% (inactive). For CCOC(=O)c1ccccc1NC(=O)CCc1c(C)nc2c(c1C)c(=O)n(C)c(=O)n2C, the activity change, negative = inhibition was 5.18% (inactive). In the case of Cc1cc(-c2ccc(S(=O)(=O)N3CCc4ccccc4C3)s2)on1, the activity change, negative = inhibition was -77.4% (active). In the case of O=C(CSc1nnc2c(n1)[nH]c1ccccc12)NC1CCCCC1, the activity change, negative = inhibition was -65.5% (active). In the case of CCCCOc1ccc(C(=O)NCC(=O)OCC(=O)c2c(N)n(C)c(=O)n(C)c2=O)cc1, the activity change, negative = inhibition was -28.8% (inactive). For CCOC(=O)C1CCN(C(c2ccc(F)cc2)c2sc3nc(-c4ccco4)nn3c2O)CC1 (stereo not drawn), the activity change, negative = inhibition was 2.65% (inactive). With CCOc1ccccc1C(=O)NC1(C(F)(F)F)C(=O)Nc2c1c(=O)[nH]c(=O)n2-c1ccc(F)cc1 (stereo not drawn) the activity change, negative = inhibition was -8.54% (inactive). For O=C1CCCC2=C1C(c1cccs1)CC(=O)N2c1ccc(F)cc1 (stereo not drawn), the activity change, negative = inhibition was 18.4% (inactive). With COc1ccccc1C(=O)Oc1ccc(N2C(=O)CCC2=O)cc1 the activity change, negative = inhibition was -9.72% (inactive). For COC(=O)c1cc(NC(=O)CCS(=O)(=O)c2cc(Br)cc3c2N(C(=O)C2CC2)CC3)cc(C(=O)OC)c1, the activity change, negative = inhibition was 3.41% (inactive). In the case of COc1ccc(C(CCNCc2ccccc2F)c2ccc(F)cc2)cc1 (stereo not drawn), the activity change, negative = inhibition was -62.4% (active). In the case of COc1ccc(-c2cc(C(=O)N3CCN(c4ccc(F)cc4)CC3)no2)cc1, the activity change, negative = inhibition was -76% (active). In the case of CC(C)c1ccc(NC(=O)c2ccc3c(O)c(S(=O)(=O)c4ccccc4)c(=O)[nH]c3c2)cc1, the activity change, negative = inhibition was 2.46% (inactive). For c1cncc(CNCCc2c[nH]c3ccccc23)c1, the activity change, negative = inhibition was -8.49% (inactive). In the case of COC(=O)c1[nH]c2cccc(C)c2c1NC(=O)CN1CCCc2ccccc21, the activity change, negative = inhibition was 52.8% (inactive). In the case of COc1ccc(C(=O)Nc2cc(S(=O)(=O)N3CCCC3)ccc2Cl)cc1, the activity change, negative = inhibition was -31.9% (inactive). With Cc1ccc(NC(=O)N[C@H]2CC[C@@]34CCCN3C(=O)CCC[C@H]4C2Cc2ccccc2)cc1 (stereo partly drawn) the activity change, negative = inhibition was 26.8% (inactive). In the case of CCn1c2c(c(=O)n3ncc(C(=O)N4CCN(c5ccccc5)CC4)c13)CN(Cc1ccc(OC)cc1)CC2, the activity change, negative = inhibition was 17.6% (inactive). In the case of Cc1cc2nnc(SCC(=O)N3CCN(c4ccccc4)CC3)n2c(N)n1, the activity change, negative = inhibition was 2.88% (inactive). In the case of CC(C)c1ccc(NC(=O)c2cc(S(=O)(=O)N3CCc4ccccc4C3)ccc2F)cc1, the activity change, negative = inhibition was 3.74% (inactive). For O=C(CCS(=O)(=O)c1ccccc1)N(Cc1cccnc1)c1nc2c(F)cccc2s1, the activity change, negative = inhibition was 112% (inactive). For CCCN(C(=O)Cn1ncc2c([nH]c3ccc(C)cc32)c1=O)c1ccccc1C, the activity change, negative = inhibition was -8.94% (inactive). For CC(=O)N1CCN(c2ccc(NCc3ccc(C(C)C)cc3)cc2)CC1, the activity change, negative = inhibition was -36.3% (inactive). For COc1cc(OC)cc(C(=O)NCCc2csc3nc(-c4ccccc4F)nn23)c1, the activity change, negative = inhibition was -6.5% (inactive).
On the % scale 0 is the no-effect control and ±100 the full control effect.
